High-throughput results from PubChem BioAssay.
The full list was thinned out, with hits kept by preference.
TDP-43 tox inh – qHTS of TDP-43 Inhibitors: NCGC Sytravon Library Screen; yeast TDP-43 toxicity rescue, BacTiter-Glo growth, 24 h; Potency, µM (series often up to 46.1 µM), actives largely listed as activators; hit rate 0.45% among 45,000; AID 1347073, 2019; active = well fitted activation curve with a large enough effect; note: 0% is about no effect; nearly all actives have a fitted effect of over 55% in size
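TDP-43-expressing yeast, pregrown in raffinose, seeded at OD600 0.02 in galactose medium with compound for 24 hr at 30 deg C. Growth read by BacTiter-Glo luminescence, so rescue of toxicity appears as activation.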
Active calls of the source: *. Potency is the fitted concentration of half-maximal effect.

Screening O=C(O)c1cc(-c2ccc(/C=N/NC(=S)Nc3ccccc3)o2)ccc1Cl returned TDP-43 tox inh inactive.
O=C(NC(=S)Nc1cccc2cnccc12)c1ccccc1 was read as TDP-43 tox inh inactive.
For COc1ccc2c(c1)[nH]c1c(=O)n(CCN3CCOCC3)cnc12 the results were TDP-43 tox inh inactive.
Screening Cc1onc(-c2ccccc2)c1C(=O)NC(=S)NNC(=O)c1ccco1 returned TDP-43 tox inh inactive.
O=C(NC(=S)Nc1cccc2cc(O)ccc12)c1ccccc1Br was read as TDP-43 tox inh 15.8µM*.
`O=C(C1CCCN(S(=O)(=O)c2cc(Cl)ccc2Cl)C1)N1CCCC1` (configuration not stated) gave TDP-43 tox inh 14.1µM*.
Screening Cc1cc(Cl)ccc1OC(C)C(=O)Nc1ccc([N+](=O)[O-])cn1 (configuration not stated) returned TDP-43 tox inh 22.4µM*.
Screening COc1cc(OC)c(NC(=O)C2=C(C)C(=O)OC23CCCCC3)cc1Cl returned TDP-43 tox inh inactive.
COc1ccc(NC(=O)Cc2ccsc2)c(OC)c1 was read as TDP-43 tox inh inactive.
O=C(Nc1ccc(C(O)c2ccccc2)cc1)[C@@H]1O[C@H](CO)[C@@H](O)[C@H]1O (some centres not stated) was read as TDP-43 tox inh inactive.
Screening O=C(CCl)Nc1cccc(-c2cnc3ccccc3n2)c1 returned TDP-43 tox inh 12.6µM*.
`CCCN(CC1CC1)C(=S)Nc1ccccc1F` gave TDP-43 tox inh inactive.
`CCc1ccc(NC(=O)CCS(=O)(=O)c2ccc3c(c2)n(C)c(=O)c(=O)n3C)cc1` gave TDP-43 tox inh inactive.
`CCOC(=O)c1ccc(NC(=O)C(CC)Sc2nc3ncccc3o2)cc1` (configuration not stated) gave TDP-43 tox inh inactive.
O=[N+]([O-])c1ccccc1CNc1ccc(F)c(Cl)c1 was read as TDP-43 tox inh 15.8µM*.
For COC(=O)c1cc(C(=O)Nc2ccc(Cl)cn2)cc([N+](=O)[O-])c1 the results were TDP-43 tox inh inactive.
Screening Cc1ccc(-c2noc(-c3nnn(CC(=O)Nc4cc(Cl)ccc4C)c3N)n2)cc1 returned TDP-43 tox inh inactive.
CCc1nnc(SCc2cccc(Cl)c2)c2cc3sccc3n12 was read as TDP-43 tox inh inactive.
For CCC1CCc2nc3sc(C(=O)Nc4ccc(C)cc4)c(N)c3cc2C1 (configuration not stated) the results were TDP-43 tox inh inactive.
`COc1ccccc1-c1cn(C(C)(C)C)nc1C` gave TDP-43 tox inh 11.2µM*.
For CCCOc1ccc(CNC(=O)c2cc3oc4ccccc4c3n2C)cc1 the results were TDP-43 tox inh inactive.
Screening CC(=O)Nc1ccccc1OCC(=O)NCCc1ccc(Cl)cc1Cl returned TDP-43 tox inh inactive.
`N/C(=N\OC(=O)c1ccc(Cl)cc1[N+](=O)[O-])c1cccnc1` gave TDP-43 tox inh inactive.
For O=C(Nc1cc(-c2nc3ccccc3o2)ccc1Cl)c1ccc(Br)o1 the results were TDP-43 tox inh inactive.
For O=C(Nc1ccc2c(c1)CCC2)c1cccc(F)c1 the results were TDP-43 tox inh 15.8µM*.
For O=C(c1ccc(Cl)c(S(=O)(=O)N2CCCC2)c1)N1CCN(c2ccccc2F)CC1 the results were TDP-43 tox inh inactive.
`CN(C)c1ccc(NC(=O)Cn2cc(S(=O)(=O)Cc3ccccc3Cl)c3ccccc32)cc1` gave TDP-43 tox inh inactive.
For O=C(Nc1cccc(OC(F)(F)F)c1)C1Cc2c(-c3ccco3)ccnc2O1 (configuration not stated) the results were TDP-43 tox inh inactive.
For O=C(CCCSc1nc2ccccc2s1)NCc1ccc2c(c1)OCO2 the results were TDP-43 tox inh 12.6µM*.
CC(C)(C)c1n[nH]c(=S)n(/N=C/c2cccs2)c1=O was read as TDP-43 tox inh inactive.
Screening O=C(Nc1ccccc1C(=O)N/N=C/c1ccccc1)c1ccco1 returned TDP-43 tox inh inactive.
For CC1=C(C(=O)N2CCN(c3cccc(C)c3C)CC2)C2(CCCCC2)OC1=O the results were TDP-43 tox inh inactive.
Screening COc1cccc(/C=N/NC(=O)c2nc(-c3ccccc3)cc(-c3ccccc3)n2)c1O returned TDP-43 tox inh 12.6µM*.
For CCc1ccc(NC(=O)CN2C(=O)C(c3ccc(Cl)cc3)=NC23CCCCC3)cc1 the results were TDP-43 tox inh inactive.
Screening COc1ccc(C(=O)NC(=S)NNC(=O)c2c(-c3ccccc3)noc2C)cc1OC returned TDP-43 tox inh 12.6µM*.
Cc1ccc(C(=O)c2cc([N+](=O)[O-])ccc2N2CCOCC2)cc1C was read as TDP-43 tox inh 22.4µM*.
`Brc1ccc(CSc2nnc(-c3cccnc3)o2)cc1` gave TDP-43 tox inh 12.6µM*.
`COc1cccc(/C=N/NC(=O)N/N=C/c2cccc(OC)c2O)c1O` gave TDP-43 tox inh inactive.
For COc1cccc(C(=O)N(Cc2sccc2C)C2CCS(=O)(=O)C2)c1 (configuration not stated) the results were TDP-43 tox inh inactive.
Screening Fc1ccc(-c2n[nH]c(=S)n2/N=C/c2c[nH]c3ccccc23)cc1 returned TDP-43 tox inh inactive.
Screening CCCNS(=O)(=O)c1ccc(CCC(=O)Nc2ccc3c(c2)OCCO3)cc1 returned TDP-43 tox inh inactive.
`Cc1cc(O)c(CN2CCN(c3ccccc3)CC2)c2oc(=O)cc(C)c12` gave TDP-43 tox inh inactive.
Cc1ccccc1OCc1nc2c3cnn(-c4cccc(F)c4)c3ncn2n1 was read as TDP-43 tox inh inactive.
`COc1ccc(NS(=O)(=O)c2cc(NC(=O)COc3ccccc3)ccc2N2CCOCC2)cc1` gave TDP-43 tox inh inactive.
Screening COc1ccc(CCC(=O)NCc2nc3cccnc3n2Cc2ccc(C)cc2)cc1 returned TDP-43 tox inh inactive.
Screening COc1ccccc1-c1c(C)nn2c(C(F)(F)F)cc(-c3ccccc3)nc12 returned TDP-43 tox inh inactive.
Screening CN1CCN(S(=O)(=O)c2ccc(NCc3ccc4c(c3)OCO4)nc2)CC1 returned TDP-43 tox inh inactive.
`Cc1ccc(CNC(=O)C2CCN(C(=O)c3cnn(-c4ccccc4)c3-n3cccc3)CC2)cc1` gave TDP-43 tox inh inactive.
For O=S(=O)(c1cccc(-c2nnc(SCc3ccc(Cl)cc3)o2)c1)N1CCCCC1 the results were TDP-43 tox inh inactive.
Screening NC(=S)N/N=C/c1ccc(-c2ccc(SC(F)F)cc2)o1 returned TDP-43 tox inh inactive.
`COc1ccc(Br)cc1C(=O)Nc1ccc(C(=O)O)cc1` gave TDP-43 tox inh 4.47µM*.
Fc1ccccc1-n1ncc2c1ncn1nc(-c3ccccc3Cl)nc21 was read as TDP-43 tox inh inactive.
`Cc1ccc(NC(=O)[C@@H]2CCCN2S(=O)(=O)c2ccccc2F)cc1` gave TDP-43 tox inh inactive.
O=C(Cn1c(=O)oc2cc(S(=O)(=O)N3CCCCCC3)ccc21)Nc1ccc(F)cc1F was read as TDP-43 tox inh inactive.
For O=C(COC(=O)CCc1ccccc1)NCc1ccc2c(c1)OCO2 the results were TDP-43 tox inh inactive.
For N/C(=N\OC(=O)COc1ccc(Cl)cc1Cl)c1cccnc1 the results were TDP-43 tox inh inactive.
Screening CCc1ccc(/C=N\n2cnnc2)cc1 returned TDP-43 tox inh inactive.
Screening Cc1cc([N+](=O)[O-])ccc1NCc1ccccc1[N+](=O)[O-] returned TDP-43 tox inh inactive.
CC1CCC(NC(=O)C2(C)Cc3ccccc3C(=O)N2Cc2ccccc2Cl)CC1 (configuration not stated) was read as TDP-43 tox inh inactive.
